39 compounds from PubChem BioAssay AID2242 (National Center for Advancing Translational Sciences (NCATS), 2010) can be followed below.

The campaign covered roughly 200,000 compounds. About 720 (0.36%) were called active. About 8% were inconclusive and are not listed. The call rests on the fitted dose curve; in most records, active means well fitted activation curve with a large enough effect; inconclusive means small, poorly fitted or top-dose-only effect, or effect the other way, or another doubt; inactive means flat fitted curve, though single readings scatter. The list shows a part of the results.
Potency means the concentration at half of the fitted maximal effect.

The target of the assay is Lysosomal alpha-glucosidase (Homo sapiens) (UniProt P10253). Briefly: qHTS Assay for Activators of Human alpha-Glucosidase as a Potential Chaperone Treatment of Pompe Disease. Further: nearly all actives have a fitted effect of over 80% in size. Conditions: purified enzyme, 4-MU-alpha-glucoside fluorescence, 20 min. The source says: NIH Chemical Genomics Center [NCGC] NIH Molecular Libraries Probe Production centers Network [MLPCN] MLPCN Grant: 1R03MH084841-01 Assay Submitter (PI): Wei Zheng NCGC Assay Overview: Alpha-glucosidase is responsible for hydrolysis of terminal, non-reducing 1,4-linked alpha-D-glucose residues with release of alpha-D-glucose. It is a lysosomal hydrolase that is required for the degradation of a small percentage (1-3%) of cellular glycogen in human. Deficiency of this enzyme results in glycogen-storage disease type II (GSDII), also referred to as Pompe disease, an autosomal recessive disorder. Structurally normal glycogen is accumulated in lysosomes and cytoplasm in affected patients, primarily in muscle tissues. Excessive glycogen storage within lysosomes may interrupt normal functioning of other organelles and leads to cellular injury. In turn, this leads to enlargement and dysfunction of the entire organ involved (eg, cardiomyopathy and muscle weakness). It has reported that the improper folding and trafficking of alpha-glucosidase resulting from the genetic mutations may account for a significant number of Pompe patients. […] We optimized this alpha-glucosidase assay in 1536-well plate format for identifying the novel small molecule inhibitors with the structures other than the sugar analogs in order to develop the new pharmacological chaperones, but are also able to detect potential activators. In conjunction with assays against alpha-galactosidase (AID 1467), fluorogenic false positive compounds can be identified.
NCGC Assay Protocol Summary: This is a fluorogenic enzyme assay with 4-methylumbelliferyl-alpha-D-[…] as the substrate and human alpha-glucosidase as the enzyme preparation. Upon the hydrolysis of this fluorogenic substrate, the resulting product, 1. 4-methyllumbelliferone, can be excited at 365 nm and emits at 440 nm which can be detected by a standard fluorescence plate reader. Data were normalized to the controls for basal activity (without enzyme) and 100% activity (with enzyme). In the AC50 values were determined from concentration-response data modeled with the standard Hill equation. Assay buffer: 50 mM citric acid (titrated with potassium phosphate to pH 5.0), 0.005% Tween-20, pH 5.0. (pH 5.0 is an optimal condition for this enzyme assay) 1536-well assay protocol for the human alpha-glucosidase: (1) Add 2 ul/well of enzyme (4 nM final) (2) Add 23 nL compounds in DMSO solution. The final titration was 0.7 nM to 77 uM. (3) Add 1 ul of substrate (400 uM final) (4) Incubate at room temperature for 20 min. (5) Add 2 ul stop solution (1M NaOH and 1M Glycine mixture, pH 10) (6) Detect the assay plate in a ViewLux plate reader (PerkinElmer) with Ex=365 nm and Em=440nm. Keywords: Alpha-glucosidase, Pompe Disease, pharmacological chaperone, chaperone therapy, high throughput screening, alpha-glucosidase inhibitor, MLSMR, MLSCN, NIH Roadmap, qHTS and NCGC
Consider `CCOP(=O)(OCC)c1nc(-c2cccc3ccccc23)oc1N1CCCCC1`, for which the Potency is 35.5 µM (active).

On to `CCCNC(=O)c1c(N)n(CC2CCCO2)c2nc3ccccc3nc12` (centres undefined), for which the Potency was 31.6 µM (active). The value for `COCCCn1c(N)c(C(=O)OCCOC)c2nc3ccccc3nc21` was 31.6 µM (active); that for `COCCOC(=O)c1c(N)n(Cc2ccccc2)c2nc3ccccc3nc12` was 35.5 µM (active).

As for `N#Cc1c(Cl)nc(Cl)c2c1CCN(Cc1ccccc1)C2`, the Potency is 31.6 µM (active). The value for `CCCCCn1c(N)c(C(=O)NCCN2CCOCC2)c2nc3ccccc3nc21` was 35.5 µM (active); that for `COCCCn1c(N)c(C(=O)OC(C)COC)c2nc3ccccc3nc21` (centres undefined) was 39.8 µM (active); that for `CC(C)OC(=O)c1c(N)n(CC2CCCO2)c2nc3ccccc3nc12` (centres undefined) was 35.5 µM (active). The value for `COCCOC(=O)c1c(N)n(Cc2ccc(OC)cc2)c2nc3ccccc3nc12` was 35.5 µM (active); that for `CCOC(=O)c1c(N)n(Cc2ccco2)c2nc3ccccc3nc12` was 39.8 µM (active); that for `COCCNC(=O)c1c(N)n(Cc2ccco2)c2nc3ccccc3nc12` was 31.6 µM (active). The value for `N#CC1=C(N)Oc2c(c(=O)oc3ccccc23)C1c1ccc(OC(=O)N2CCOCC2)cc1` (centres undefined) was 35.5 µM (active); that for `CCCOC(=O)c1c(N)n(Cc2cccs2)c2nc3ccccc3nc12` was 39.8 µM (active). `COC(=O)c1ccc(C(=O)OC)c(NC(=O)Oc2ccccc2)c1`: the Potency is 31.6 µM (active). The value for `CCOC(=O)c1c(N)n(Cc2ccc(OC)cc2)c2nc3ccccc3nc12` was 25.1 µM (active); that for `COc1ccc(CNc2oc(-c3cccc4ccccc34)nc2P(=O)(OC)OC)cc1` was 35.5 µM (active). The value for `Nc1c(C(=O)NCCN2CCOCC2)c2nc3ccccc3nc2n1Cc1ccco1` was 39.8 µM (active); that for `COC(=O)c1c(N)n(Cc2ccc(OC)cc2)c2nc3ccccc3nc12` was 35.5 µM (active). Take `COP(=O)(OC)c1nc(-c2cccc3ccccc23)oc1N1CCCCC1`: the Potency was 35.5 µM (active).

For `CCOP(=O)(OCC)c1nc(-c2cccc3ccccc23)oc1N1CCOCC1`, the Potency was 39.8 µM (active). On to `COCCOC(=O)c1c(N)n(Cc2ccco2)c2nc3ccccc3nc12`, for which the Potency is 35.5 µM (active). The value for `CN1CCc2c(C#N)c(Cl)nc(Cl)c2C1` was 35.5 µM (active); that for `CC(C)CCOC(=O)c1c(N)n(CC2CCCO2)c2nc3ccccc3nc12` (centres undefined) was 39.8 µM (active). The value for `CC(C)CCn1c(N)c(C(=O)OCC2CCCO2)c2nc3ccccc3nc21` (centres undefined) was 31.6 µM (active). Take `COCCN1Cc2cc(=O)n3c([nH]c4ccccc43)c2C1=N`: the Potency was 31.6 µM (active). The value for `O=C(c1cc2c(s1)-c1ccccc1OC2)N1CCC2(CC1)OCCO2` was 39.8 µM (active); that for `COP(=O)(OC)c1nc(-c2cccc3ccccc23)oc1NCCc1ccccc1` was 31.6 µM (active); that for `CC(C)(C)OC(=O)c1c(N)n(Cc2ccco2)c2nc3ccccc3nc12` was 35.5 µM (active). In the case of `CC(C)OCCCNC(=O)c1c(N)n(CC2CCCO2)c2nc3ccccc3nc12` (centres undefined), the Potency was 39.8 µM (active). The value for `Nc1c(C(=O)OC2CCCCC2)c2nc3ccccc3nc2n1CC1CCCO1` (centres undefined) was 35.5 µM (active). As to `CCOP(=O)(OCC)c1nc(-c2cccc3ccccc23)oc1NCCc1ccc(OC)cc1`, the Potency was 31.6 µM (active). The value for `CCCCn1c(NC(=O)c2ccc(Br)o2)c(C(=O)OCC)c2nc3ccccc3nc21` was 35.5 µM (active); that for `CCOC(=O)c1c(N)n(CCCOC(=O)c2ccco2)c2nc3ccccc3nc12` was 35.5 µM (active).

Take `CCCCn1c(N)c(C(=O)OCC2CCCO2)c2nc3ccccc3nc21` (centres undefined): the Potency was 35.5 µM (active). As for `CCC(C)OC(=O)c1c(N)n(Cc2cccs2)c2nc3ccccc3nc12` (centres undefined), the Potency is 35.5 µM (active). The value for `COc1ccc(-c2cc(=NCCC(=O)O)c3cc(C)ccc3o2)cc1` was 28.2 µM (active); that for `COc1ccc(-c2cc(=NCCCCCC(=O)O)c3cc(C)ccc3o2)cc1` was 31.6 µM (active). The value for `CC(C)CCn1c(N)c(C(=O)NCc2cccs2)c2nc3ccccc3nc21` was 28.2 µM (active); that for `CC(=O)N1CCC2(CC1)CC(=O)c1cc(OCC(=O)N3CCC4(CC3)OCCO4)ccc1O2` was 31.6 µM (active).
